Only some compounds are listed: those with a hit (about 3% of all), similar ones and a draw of the others.
Mcl1 Bid PPI = Mcl-1/Bid binding inhibitors, primary screen, biochemical, TR-FRET, 1536-well; inhibition, % at 21.7 µM; AID 1021, 2008; TR-FRET Mcl-1/Bid-Dy647 peptide binding; hit rate 0.97% among 220,000; Induced myeloid leukemia cell differentiation protein Mcl-1 (Homo sapiens), Q07820;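 active means compounds that cut the binding signal by more than half at the single screening dose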;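 further: His-tagged Mcl-1 with europium anti-His antibody binding Bid BH3 peptide; 0% = Mcl-1 plus peptide wells and 100% = peptide-only wells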
Target sequence (Q07820 whole entry, looked up): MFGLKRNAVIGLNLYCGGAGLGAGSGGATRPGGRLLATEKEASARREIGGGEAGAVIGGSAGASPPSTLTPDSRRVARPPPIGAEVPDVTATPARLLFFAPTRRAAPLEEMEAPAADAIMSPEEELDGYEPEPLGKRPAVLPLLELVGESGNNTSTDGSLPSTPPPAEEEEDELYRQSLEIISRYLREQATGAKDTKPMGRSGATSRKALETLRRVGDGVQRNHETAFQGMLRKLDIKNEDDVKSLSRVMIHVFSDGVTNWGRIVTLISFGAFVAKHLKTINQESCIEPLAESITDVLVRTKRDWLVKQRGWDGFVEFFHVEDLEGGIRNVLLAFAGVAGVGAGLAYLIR
14-3-3 Bad PPI = inhibitors of 14-3-3 zeta/Bad binding, primary screen, biochemical, TR-FRET, bovine 14-3-3 zeta; hit rate 0.71% among 220,000; inhibition, % at 21.7 µM; TR-FRET 14-3-3zeta/Dy647-pBad peptide displacement, 1 h; 14-3-3 protein zeta/delta (Bos taurus), P63103;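 active means inhibition above about 70%, limit read from the data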;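 further: 0% = full 14-3-3 plus peptide FRET controls and 100% = background without 14-3-3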
Target sequence (P63103 whole entry, looked up): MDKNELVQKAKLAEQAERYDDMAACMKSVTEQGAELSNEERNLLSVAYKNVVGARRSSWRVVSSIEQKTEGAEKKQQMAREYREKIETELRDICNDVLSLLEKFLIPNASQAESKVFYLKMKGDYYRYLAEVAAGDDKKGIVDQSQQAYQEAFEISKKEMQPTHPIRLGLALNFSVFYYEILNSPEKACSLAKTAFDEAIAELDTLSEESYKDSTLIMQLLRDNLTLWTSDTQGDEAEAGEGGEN
Mcl1-Noxa inh = Mcl-1/Noxa binding inhibitors, primary screen, biochemical, TR-FRET, 1536-well; Induced myeloid leukemia cell differentiation protein Mcl-1 (Homo sapiens), Q07820; TR-FRET Mcl-1/Noxa peptide binding, 2 h; inhibition, % at 21.7 µM; hit rate 1.5% among 220,000; AID 1022, 2008;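 active means compounds that cut the protein-peptide binding signal by more than 50% relative to plate controls in a single-dose test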;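 further: His-tagged Mcl-1 with rhodamine Noxa BH3 peptide and terbium anti-His antibody; 0% = Mcl-1 plus Noxa peptide wells and 100% = peptide-only wells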
Mcl-1 Bim block = inhibitors of Bim peptide binding to Mcl-1, primary screen, biochemical, bead-based flow cytometry, multiplex; Induced myeloid leukemia cell differentiation protein Mcl-1 (Homo sapiens), Q07820; Bim peptide-Mcl-1 binding; inhibition, % at 10 µM; hit rate 0.1% among 190,000; AID 1009, 2008; in the data active means inhibition above about 40%;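 further: 0% = no compound tracer wells and 100% = peptide blocker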
Arbovirus anti = antivirals against arbovirus infection, primary screen, cell-based, full library, 10K replicate subset | arbovirus infection cell-based antiviral screen | inhibition, % at 10 µM | hit rate 0.37% among 200,000 | AID 1251, 2008; in the data active means inhibition above about 30%
Active calls of the source: *; · = no result given; [ ] = another dose, or the depositor's remark.

SMILES	Mcl1 Bid PPI	14-3-3 Bad PPI	Mcl1-Noxa inh	Mcl-1 Bim block	Arbovirus anti
CCn1c(N)c(C(=O)NCC2CCCO2)sc1=S (centres undefined)	-21	10	5	-14	3
Cc1cc(C)cc(-n2c(SCC(=O)NCc3ccc4c(c3)OCO4)nc3ccccc3c2=O)c1	-83	2	10	-6	-16
Nc1nc2c(c(=O)[nH]1)C(c1cccc3ccccc13)C1=C(N2)c2ccccc2C1=O (centres undefined)	14	4	94*	4	13
C=CCNCCOCCOc1ccc(Cl)cc1C(C)(C)C	58*	52	23	-2	-26
Cc1cnc(C(=O)OCC(=O)Nc2oc(-c3ccccc3)c(-c3ccccc3)c2C#N)cn1	1	0	54*	0	-15
Cc1ccc(S(=O)(=O)Nc2ccc(O)c(Sc3ncn[nH]3)c2)cc1	-29	-11	23	-1	9
C/C(=N\NC(=O)c1ccc2c(c1)OCO2)c1ccc(O)cc1	-15	-1	6	·	·
CCC(=O)c1ccc(N2CCC(C)CC2)c(F)c1	-6	-6	9	0	-3
O=C(O)c1cccc(NN=C2c3ccccc3-c3ccccc32)c1	-36	1	16	4	69*
O=C1[C@H]2[C@@H](C(=O)N1c1cccc3ccccc13)C1(C(=O)c3ccccc3C1=O)N1CCC[C@@H]21	-26	9	64*	-6	-7
Cc1cc(C)n2nc3ccccc3c2n1	-6	2	15	-1	-5
N#Cc1cc(-c2ccccc2)nc(Oc2ccccc2)n1	83*	0	-1	-5	17
CN(C)c1ccc(/C=C2\SC(=O)N(CCc3nnc(N)s3)C2=O)cc1	-109	24	67*	·	·
COc1ccccc1N(C)S(=O)(=O)c1ccc(C(=O)OCC(N)=O)cc1	1	-7	14	44*	4
O=C(NCC1CCCO1)c1ccc2c(=O)n(-c3ccc(F)cc3)c(=S)[nH]c2c1 (centres undefined)	-49	-3	-12	48*	-3
Cc1ccc(C(=O)C(C)OC(=O)c2n[nH]c(=O)c3ccccc23)cc1 (centres undefined)	-17	-5	-3	-7	5
Cc1ccc(NCC(=O)N=Nc2c(O)[nH]c3ccc([N+](=O)[O-])cc23)cc1	-24	-7	33	·	·
O=C(CN1C(=O)/C(=C2\SC(=S)N(C3CCS(=O)(=O)C3)C2=O)c2ccccc21)Nc1ccc(F)cc1 (centres undefined)	78*	49	78*	·	·
Cc1cc2c(cc1C)CN(c1ccccc1)C2	-51	5	7	·	·
Oc1cccc(/C=N/Nc2nn3cnnc3c3ccccc23)c1	-10	-10	36	·	·
Cc1cccc(OCCNC(=O)c2cccc(Oc3ccc(C(F)(F)F)cc3[N+](=O)[O-])c2)c1	8	-9	11	-2	-4
O=c1c2c(nc3nc(NCc4cccc(Cl)c4)[nH]n13)CCC2	-20	72*	-8	-2	5
COc1ccc2c(c1)c(=O)oc1cc(O)ccc12	-10	4	6	0	-1
N#CC1=C(N)Nc2ncnn2C1c1ccc(F)cc1 (centres undefined)	-30	-9	7	-7	-16
COC(=O)c1[nH]c2ccc(C)cc2c1NC(=O)c1ccccc1[N+](=O)[O-]	-13	-30	17	-3	6
SMILES	Mcl1 Bid PPI	14-3-3 Bad PPI	Mcl1-Noxa inh	Mcl-1 Bim block	Arbovirus anti
COC(=O)c1ccc(C(NC(=O)OCc2ccccc2)/C(F)=C/[C@@H](C)C(=O)NCc2ccc(OC)c(OC)c2)cc1 (some centres undefined)	13	36	1	-2	-28
CCn1c(SCC(=O)n2c(C)c(C)c3ccccc32)nnc1-c1ccco1	54*	31	-7	-6	7
CCCCNC(=O)c1c(N)n(/N=C/c2ccccn2)c2nc3ccccc3nc12	32	81*	32	-3	-4
CC(=O)c1ccc(-n2c(-c3cc(-c4ccco4)[nH]n3)n[nH]c2=S)cc1	-91	-9	63*	-5	2
COc1cc(/C=C2/NC(=O)N(Cc3ccccc3F)C2=O)cc(OC)c1O	-46	-2	57*	51*	-3
COc1ccc2c(c1)c(=O)oc1cc3oc(C)c(C)c3cc12	67*	10	56*	-4	-3
Cn1c(=O)c2cc(S(=O)(=O)Nc3cc(C(=O)O)cc(C(=O)O)c3)ccc2n(C)c1=O	-25	-3	2	46*	0
CC(=O)Nc1ccc(N=Cc2c(O)c(C(=O)Nc3ccccc3)cc3ccccc23)cc1	71*	49	84*	-2	-19
CNc1nc(SC)nc2ccsc12	5	-3	-10	-4	9
O=C(O)C(Cc1ccccc1)N1C(=O)/C(=C/c2ccccc2)SC1=S (centres undefined)	17	-1	21	-5	2
O=C(Cc1c(Cl)cccc1Cl)OCC(=O)N1CCc2ccccc2C1	78*	3	6	-4	11
CC(=O)NC1C(Oc2ccccc2C)OC(CO)C(O)C1O (centres undefined)	-9	-1	5	0	-1
COc1ccc(/C=C2\SC(=O)N(CC(=O)NNC(=O)c3ccccc3O)C2=O)cc1OC	60*	21	53*	-6	-17
CCCn1c(NCc2cc(C)ccc2O)nc2ccccc21	-90	·	13	-1	36*
COc1ccc(C(=O)NNC(=O)CSc2nnc(C)n2CC2CCCO2)cc1 (centres undefined)	-15	-15	0	2	-2
COc1ccccc1CN1CN(S(=O)(=O)c2ccccc2)c2nc3ccccc3nc21	3	5	-3	·	·
O=C(NCc1cccnc1)c1cccc(S(=O)(=O)N2CCCCC2)c1	-19	-2	-5	-1	2
CCOC(=O)c1cccc(Nc2nc(C)cc(C)n2)c1	10	71*	3	-1	-1
COc1cc(/C=C2/C(=N)N3C=CSC3=NC2=O)ccc1OCCCOc1ccccc1C	-6	30	12	0	-7
O=C(O)C(Cc1ccccc1)N1C(=O)/C(=C/c2cccc3ccccc23)SC1=S (centres undefined)	91*	-3	78*	4	-10
CCOC(=O)c1ccc(-n2c(C)nc3ccc(Br)cc3c2=O)cc1	34	-2	7	·	·
O=C(CSc1ccc2ccccc2n1)Nc1nsc(-c2ccc(Cl)cc2)n1	61*	52	19	-270	0
CCOC(=O)C1=C(O)/C(=C\c2ccc(CNC(=O)C(=O)Nc3ccccc3)o2)N=C1C	40	1	96*	-1	10
O=c1c2cnn(-c3ccccc3)c2nc(-c2ccco2)n1-c1ccccc1	58*	59	23	2	-1
COc1ccc(C(C(=O)NC2CCCC2)N(C(=O)c2ccoc2C)c2ccc(C)c(C)c2)cc1 (centres undefined)	-8	-7	6	4	-4
